# Data as given in PubChem BioAssay (NCATS).
# Values joined by “and” are separate entries in the source; they are usually repeats but may differ in a detail not shown here. Equal values may be shown once. Unmarked numbers belong to inactive results. Results filed as inconclusive are left out. A call without a number means that no potency is given here. Active and inactive are the calls of the source. Unless noted, calls follow the shape of the dose curve; as a rule, active = well fitted curve in the direction sought with a large enough effect; inconclusive = small, poorly fitted or top-dose-only effect, or another doubt; inactive = no such curve, though single readings can be large; an effect the other way counts as inactive or inconclusive.
# Columns and labels:
# [1] = biological target: Hexokinase-4 (Homo sapiens) + Glucokinase regulatory protein (Homo sapiens) (UniProt P35557+Q14397); assay: qHTS assay for inhibitors of recombinant human GCK-GKRP interaction: HTRF assay (AID 743207)
# Procedure, shortened: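 Titration screening format: recombinant GST-GCK and FLAG-GKRP at 5 nM, S6P at 2 uM, labelled anti-tag antibodies, 60 min at RT, dual-wavelength HTRF readout.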
# [2] = qHTS Assay for Identifying Gametocytocidal Compounds (AID 743244);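 also: actives lower the fluorescent signal which means gametocytes are killed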; settings: P. falciparum 3D7 stage III-V gametocytes, alamarBlue, 72 h; max response: stronger effect = lower value
# Procedure, shortened: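 P. falciparum 3D7 stage III–V gametocytes (20,000 cells/well) were exposed to compounds for 72 h at 37 °C, 5% CO2. AlamarBlue was then added for 24 h; decreased resorufin fluorescence (Ex 525/Em 598 nm) indicated loss of viability.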
# [3] = biological target: Atrial natriuretic peptide receptor 1 (Homo sapiens) (UniProt P16066); assay: Natriuretic polypeptide receptor (hNpr1) antagonism - Pilot screen (AID 1347049; calls by dose curve;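 also: agonist-evoked cGMP luminescence read 20 min after hNppA addition; series mostly up to about 58 µM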)
# Procedure, shortened: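 Readout is cGMP-driven firefly luciferase luminescence in HEK293 cells carrying hNpr1 and a PDE5-domain GloSensor, read before and 20 min after 0.1 nM hNppA stimulation. Cells had 2% substrate reagent for 2 h and test compound for 30 min.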
# [4] = biological target: Atrial natriuretic peptide receptor 2 (Homo sapiens) (UniProt P20594); assay: Natriuretic polypeptide receptor (hNpr2) antagonism - Pilot subtype selectivity assay (AID 1347050; calls by dose curve)
# Procedure, shortened: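 Pilot selectivity screen against hNpr2: HEK293 cGMP-sensor cells are treated with LOPAC1280 compounds, then with hNppC peptide at 1 nM final. The cGMP-driven luminescence change over 20 min at room temperature is the read-out.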
# [5] = biological target: Parathyroid hormone/parathyroid hormone-related peptide receptor (Homo sapiens) (UniProt Q03431); assay: qHTS for PTHR1 Agonists: Optimization Screen against the NCGC LOPAC library (AID 1347079);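 also: GloSensor cAMP luminescence in HEK-293 GP2 cells expressing human PTHR1 with IBMX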
# Procedure, shortened: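 Agonist readout: GloSensor cAMP luminescence, read after 15 min at room temperature. HEK-293-derived GP2 line carries PTHR1; compounds tested as a titration for 1 hr at 37C in presence of IBMX. M-PTH (1-15) served as control.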
# [6] = biological target: N-terminal Xaa-Pro-Lys N-methyltransferase 1 (Homo sapiens) (UniProt Q9BV86); assay: qHTS Assay for Inhibitors of N-terminal methyltransferase 1 (NTMT1): LOPAC validation of the NTMT1 SAHH-coupled ThioGlo3 Assay (AID 1347143);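 also: SAH from peptide methylation measured as thiol fluorescence via SAHH coupling and ThioGlo3; potency is read from the fitted curve at half-maximal effect; nearly all actives have a fitted effect of over 70% in size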
# Procedure, shortened: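 Inhibition of NTMT1 methylation of peptide SPKRIA is followed by converting SAH with SAHH and labelling the released thiol with ThioGlo3. Plates are read at 340/450nm before and 30 min after reagent addition, both at room temperature.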
# [7] = system: Zika virus NS2B-NS3 protease; assay: Primary screen GU AMC qHTS for Zika virus inhibitors (AID 1347154); also: nearly all actives have a fitted effect of over 70% in size
# Procedure, shortened: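 Fluorogenic AMC-substrate cleavage by noncovalent NS2B-NS3 protease complex (25 nM, pH 8.0 Tris buffer with Tween 20) followed for 15 minutes at room temperature (~20% conversion). Percent inhibition from ex340/em450 signal change, fitted by 4-parameter Hill equation.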
# [8] = biological target: Lysine-specific demethylase 5B (Homo sapiens) (UniProt Q9UGL1); assay: Optimization screen for KDM5B Histone Demethylases FDH coupled qHTS against the LOPAC library (AID 1347166)
# Procedure, shortened: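 KDM5BDeltaAP (200nM final) preincubated 10 min with compound, then 12.5uM H3K4Me3, 25uM a-ketoglutarate, ascorbate, Fe(II), NAD+ and FDH added; 50mM HEPES pH 7.5, 0.01% Tween-20. NADH fluorescence (340/450 nm) change over 30 min, room temperature.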
# [9] = qHTS to identify inhibitors of the type 1 interferon - major histocompatibility complex class I in skeletal muscle: primary screen against the NCATS LOPAC collection (AID 1347405);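 also: lytic HiBiT luminescence reporting HLA-B protein level; potency is read from the fitted curve at half-maximal effect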
# Procedure, shortened: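 Luminescence from HiBiT fused to endogenous HLA-B in CRISPR-engineered human myoblasts served as the read-out. Cells received 4.0 ng/ml IFN-beta plus compound (seven concentrations, 1:4.3 steps, highest 46 uM final) for 24 hrs before lytic detection.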
# [10] = qHTS for inhibitors of adenylyl cyclases using a fission yeast platform: a pilot screen against the NCATS LOPAC library (AID 1347410)
# Procedure, shortened: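 Inhibition of GNAS-stimulated AC9 activity in S. pombe was inferred from derepression of a PKA-repressed fbp1-GFP reporter, measured as cytometric fluorescence after 18 h at 30C with compounds at up to 57 µM.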
# [11] = Validation qHTS assay for inhibitors of Activation Induced Cytidine Deaminase (AID): UDG Counterscreen signal (AID 1347427)
# Procedure, shortened: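 Counterscreen read of UDG activity (2 U/mL, 4/3x) in the FRET deamination format with AID (1 uM, 4/3x), DJC20/DJC23 substrates (250 nM, 4x), 4 h at room temperature. NaOH stop, fluorescence at 560 ex/665 em.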
# [12] = biological target: Single-stranded DNA cytosine deaminase (Homo sapiens) (UniProt Q9GZX7); assay: Validation qHTS assay for inhibitors of Activation Induced Cytidine Deaminase (AID): AID signal (AID 1347429)
# Procedure, shortened: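 Fluorescence at 540 nm excitation and 590 nm emission reports ssDNA cytosine deamination by AID, with UDG in the same well. Compound-treated reactions ran 4 hr at room temperature with DJC20/DJC23 substrate, followed by 30 min NaOH treatment.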
# [13] = Primary qHTS for inhibitors of La Crosse Virus (LACV) - induced cell death in SH-SY5Y cells (AID 1508616);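 also: top concentration of the series differs between compounds; higher means more rescue of cells from virus-induced death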
# Procedure, shortened: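 Protection against LACV-induced cell death is scored in SH-SY5Y cells exposed to compounds and virus (0.01 MOI) for 6 days. Data normalized to virus-infected DMSO wells and virus-free DMSO wells.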
# [14] = Counterscreen qHTS for small molecule stabilizers of the endoplasmic reticulum resident proteome: GLuc-NoTag assay (AID 1508627); also: potency is read from the fitted curve at half-maximal effect
# Procedure, shortened: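 Luminescence of Gaussia luciferase secreted into the medium (coelenterazine, 0.07x final, unlysed cells) was the read-out. Human SH-SY5Y neuroblastoma cells constitutively secreting untagged GLuc received compound for 19 h, then 100 nM thapsigargin for 4 h.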
# [15] = Confirmatory qHTS for small molecule stabilizers of the endoplasmic reticulum resident proteome: Secreted ER Calcium Modulated Protein (SERCaMP) assay (AID 1508628); also: potency is read from the fitted curve at half-maximal effect; nearly all actives have a fitted effect of over 40% in size
# Procedure, shortened: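 SH-SY5Y cells stably expressing GLuc-SERCaMP, treated 16 h with compound (primary 1.53, 7.67, 38.3 uM; confirmation 11 concentrations, up to 76.6 uM), then 100 nM thapsigargin for 4 h. Secreted Gaussia luciferase in medium read by coelenterazine luminescence.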
# [16] = Cell Viability qHTS for small molecule stabilizers of the endoplasmic reticulum resident proteome (AID 1508629); settings: cell viability counter-screen, 100 nM thapsigargin for final 4 h;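 also: human SH-SY5Y neuroblastoma cells carrying the GLuc-SERCaMP reporter; compound exposure about 46 h in total before the viability read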
# Papain (Carica papaya) = Papain (Carica papaya) (UniProt P00784); assay: Primary qHTS assay for inhibitors of the protease papain (AID 1645873);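 also: papain turnover of Z-FR-AMC read as the AMC fluorescence gain over 10 min; series mostly up to about 50 µM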
# [17] = biological target: Metallo-beta-lactamase type 2 (Klebsiella pneumoniae) (UniProt C7C422); assay: qHTS to identify inhibitors of the New Delhi Metallo-beta-lactamase (NDM): assay validation screen against the NCATS LOPAC Collection (AID 1794843);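 also: nitrocefin turnover by NDM-1 measured as 485 nm absorbance at plateau; series mostly up to about 38 µM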
# Procedure, shortened: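 NDM-1 at 2 nM final in 50 mM HEPES pH 7.0 with 1 uM ZnSO4 and 0.01% Tween20 was preincubated with library compounds in DMSO. Nitrocefin (50 uM stock) was then added, and absorbance at 485 nm was read at the kinetic plateau.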
# [18] = biological target: Glutathione peroxidase 1 (Homo sapiens) (UniProt P07203); assay: Primary qHTS Assay for Inhibitors of Recombinant Selenoprotein Glutathione Peroxidase 1 (GPX1) (AID 1845191); also: nearly all actives have a fitted effect of over 65% in size
# Procedure, shortened: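 10 nM GPX1 + cpd, 30 min RT; start w/ 1 mM GSH, 0.5 mM cumene hydroperoxide, 0.5 mM NADPH, 100 nM GR, 0.01% BSA; buffer 50 mM Tris-HCl pH 7.5, 2 mM EDTA, 150 mM NaCl; Fl 340/450, 0 & 15 min.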
# [19] = biological target: Phospholipid hydroperoxide glutathione peroxidase GPX4 (Homo sapiens) (UniProt P36969); assay: Primary qHTS Assay for Inhibitors of Recombinant Selenoprotein Glutathione Peroxidase 4 (GPX4) (AID 1845192); settings: outcome: dose series up to 50 µM unless noted; also: nearly all actives have a fitted effect of over 65% in size
# Procedure, shortened: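 NADPH consumption, followed by fluorescence at 340/450 nm between 0 and 15 min, reports GPX4 activity via coupled glutathione reductase (100 nM). Enzyme 200 nM was pre-exposed to compound 30 min; 0.5 mM cumene hydroperoxide and 1 mM GSH served as substrates.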
# Chain of Atrial natriuretic peptide receptor 2 (Homo sapiens) (P20594 whole entry, looked up): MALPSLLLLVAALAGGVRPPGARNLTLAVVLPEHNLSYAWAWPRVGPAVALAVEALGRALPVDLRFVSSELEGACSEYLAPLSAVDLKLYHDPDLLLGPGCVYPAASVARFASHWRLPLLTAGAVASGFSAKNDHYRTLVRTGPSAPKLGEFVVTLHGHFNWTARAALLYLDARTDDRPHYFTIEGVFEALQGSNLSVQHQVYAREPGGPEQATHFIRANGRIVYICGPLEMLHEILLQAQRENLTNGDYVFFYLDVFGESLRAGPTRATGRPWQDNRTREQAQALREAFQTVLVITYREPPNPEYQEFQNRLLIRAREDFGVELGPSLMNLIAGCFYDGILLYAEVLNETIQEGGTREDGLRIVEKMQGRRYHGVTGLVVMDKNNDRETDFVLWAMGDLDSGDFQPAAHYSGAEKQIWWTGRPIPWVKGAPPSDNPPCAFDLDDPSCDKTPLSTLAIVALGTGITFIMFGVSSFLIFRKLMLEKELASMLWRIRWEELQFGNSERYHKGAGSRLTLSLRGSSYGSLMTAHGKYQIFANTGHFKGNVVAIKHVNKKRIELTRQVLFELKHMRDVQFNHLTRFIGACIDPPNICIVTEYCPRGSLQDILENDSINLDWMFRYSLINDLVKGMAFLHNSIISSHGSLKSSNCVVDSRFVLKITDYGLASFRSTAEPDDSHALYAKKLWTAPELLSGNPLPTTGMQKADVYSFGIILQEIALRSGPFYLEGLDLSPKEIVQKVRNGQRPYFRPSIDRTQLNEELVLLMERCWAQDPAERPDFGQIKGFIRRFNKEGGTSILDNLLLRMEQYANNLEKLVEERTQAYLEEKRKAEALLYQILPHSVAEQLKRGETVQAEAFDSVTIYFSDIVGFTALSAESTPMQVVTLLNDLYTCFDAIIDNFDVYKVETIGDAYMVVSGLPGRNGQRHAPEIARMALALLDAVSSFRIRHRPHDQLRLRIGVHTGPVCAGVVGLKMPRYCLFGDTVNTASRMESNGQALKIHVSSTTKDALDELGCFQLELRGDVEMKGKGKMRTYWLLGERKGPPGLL
# Chain of N-terminal Xaa-Pro-Lys N-methyltransferase 1 (Homo sapiens) (Q9BV86 whole entry, looked up): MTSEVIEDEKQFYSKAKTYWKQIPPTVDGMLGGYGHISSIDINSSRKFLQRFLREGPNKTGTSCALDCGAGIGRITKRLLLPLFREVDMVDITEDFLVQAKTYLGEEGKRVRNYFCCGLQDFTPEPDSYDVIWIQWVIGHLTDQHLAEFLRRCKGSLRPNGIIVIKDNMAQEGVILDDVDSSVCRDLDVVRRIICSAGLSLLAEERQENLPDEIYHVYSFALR
# Chain of Phospholipid hydroperoxide glutathione peroxidase GPX4 (Homo sapiens) (P36969 whole entry, looked up): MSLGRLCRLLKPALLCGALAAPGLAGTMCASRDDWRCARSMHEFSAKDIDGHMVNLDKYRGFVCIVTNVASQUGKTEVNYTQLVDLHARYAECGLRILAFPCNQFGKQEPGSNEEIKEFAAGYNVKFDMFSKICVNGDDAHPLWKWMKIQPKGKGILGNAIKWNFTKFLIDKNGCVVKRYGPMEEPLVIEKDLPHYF
# Chain of Atrial natriuretic peptide receptor 1 (Homo sapiens) (P16066 whole entry, looked up): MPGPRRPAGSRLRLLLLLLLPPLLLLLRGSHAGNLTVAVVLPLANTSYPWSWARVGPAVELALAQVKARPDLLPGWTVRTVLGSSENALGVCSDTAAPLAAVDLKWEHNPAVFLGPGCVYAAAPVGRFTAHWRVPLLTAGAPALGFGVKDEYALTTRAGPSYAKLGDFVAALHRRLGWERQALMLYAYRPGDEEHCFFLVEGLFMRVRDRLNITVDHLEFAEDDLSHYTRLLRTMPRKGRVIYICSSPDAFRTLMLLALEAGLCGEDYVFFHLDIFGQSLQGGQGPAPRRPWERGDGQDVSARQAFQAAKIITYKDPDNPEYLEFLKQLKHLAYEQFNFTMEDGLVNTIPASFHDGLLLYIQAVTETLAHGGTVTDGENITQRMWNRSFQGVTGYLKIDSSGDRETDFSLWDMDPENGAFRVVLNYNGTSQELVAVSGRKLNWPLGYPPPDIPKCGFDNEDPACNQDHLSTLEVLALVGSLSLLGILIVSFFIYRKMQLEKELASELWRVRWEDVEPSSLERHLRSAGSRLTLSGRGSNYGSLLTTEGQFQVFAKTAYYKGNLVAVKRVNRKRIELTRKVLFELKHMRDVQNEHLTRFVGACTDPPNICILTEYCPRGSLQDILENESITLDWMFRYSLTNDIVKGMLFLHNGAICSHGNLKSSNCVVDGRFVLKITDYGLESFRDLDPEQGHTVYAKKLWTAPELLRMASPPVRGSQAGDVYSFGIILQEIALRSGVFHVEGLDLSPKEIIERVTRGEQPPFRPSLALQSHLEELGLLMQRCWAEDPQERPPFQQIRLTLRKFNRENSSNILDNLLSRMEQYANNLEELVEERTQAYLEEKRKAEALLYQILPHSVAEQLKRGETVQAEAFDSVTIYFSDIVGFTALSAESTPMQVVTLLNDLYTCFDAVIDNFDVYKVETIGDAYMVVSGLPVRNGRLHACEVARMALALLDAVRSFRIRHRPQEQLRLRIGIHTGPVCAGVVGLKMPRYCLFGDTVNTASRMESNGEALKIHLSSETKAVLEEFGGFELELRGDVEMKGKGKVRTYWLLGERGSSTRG
# Chain of Hexokinase-4 (Homo sapiens) + Glucokinase regulatory protein (Homo sapiens) (P35557 whole entry, looked up): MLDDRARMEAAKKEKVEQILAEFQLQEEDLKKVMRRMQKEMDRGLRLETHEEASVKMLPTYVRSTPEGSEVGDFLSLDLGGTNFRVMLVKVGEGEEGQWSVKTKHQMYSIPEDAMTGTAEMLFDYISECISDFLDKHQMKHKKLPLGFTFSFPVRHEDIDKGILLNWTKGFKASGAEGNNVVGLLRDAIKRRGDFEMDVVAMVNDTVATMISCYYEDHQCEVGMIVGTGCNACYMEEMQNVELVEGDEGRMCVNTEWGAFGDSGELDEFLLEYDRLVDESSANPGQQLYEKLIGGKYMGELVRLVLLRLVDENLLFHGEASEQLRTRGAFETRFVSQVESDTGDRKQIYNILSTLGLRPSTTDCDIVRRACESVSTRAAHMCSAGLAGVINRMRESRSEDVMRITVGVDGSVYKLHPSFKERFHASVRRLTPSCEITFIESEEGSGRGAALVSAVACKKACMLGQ
# Chain of Hexokinase-4 (Homo sapiens) + Glucokinase regulatory protein (Homo sapiens) (Q14397 whole entry, looked up): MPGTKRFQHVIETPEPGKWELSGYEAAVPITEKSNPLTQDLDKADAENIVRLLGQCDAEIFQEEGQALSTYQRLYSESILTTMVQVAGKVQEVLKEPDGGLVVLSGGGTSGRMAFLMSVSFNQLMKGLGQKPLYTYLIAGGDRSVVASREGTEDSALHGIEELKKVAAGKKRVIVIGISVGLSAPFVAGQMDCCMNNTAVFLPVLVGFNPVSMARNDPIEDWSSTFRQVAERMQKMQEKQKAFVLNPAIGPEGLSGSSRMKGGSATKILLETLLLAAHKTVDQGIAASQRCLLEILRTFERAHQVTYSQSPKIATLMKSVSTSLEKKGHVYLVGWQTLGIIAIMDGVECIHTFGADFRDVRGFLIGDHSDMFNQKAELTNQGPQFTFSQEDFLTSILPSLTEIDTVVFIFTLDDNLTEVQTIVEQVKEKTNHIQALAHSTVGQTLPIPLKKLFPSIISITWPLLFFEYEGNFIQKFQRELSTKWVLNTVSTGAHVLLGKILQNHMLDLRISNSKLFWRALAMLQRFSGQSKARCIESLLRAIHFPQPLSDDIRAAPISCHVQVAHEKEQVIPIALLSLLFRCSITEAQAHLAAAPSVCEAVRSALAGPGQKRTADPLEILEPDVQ
# Chain of Glutathione peroxidase 1 (Homo sapiens) (P07203 whole entry, looked up): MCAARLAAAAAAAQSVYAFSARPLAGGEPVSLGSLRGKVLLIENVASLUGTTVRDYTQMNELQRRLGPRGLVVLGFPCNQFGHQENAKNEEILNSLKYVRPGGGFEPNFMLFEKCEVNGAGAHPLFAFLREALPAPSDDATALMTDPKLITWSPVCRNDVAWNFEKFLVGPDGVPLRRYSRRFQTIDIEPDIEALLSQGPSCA
# Chain of Single-stranded DNA cytosine deaminase (Homo sapiens) (Q9GZX7 whole entry, looked up): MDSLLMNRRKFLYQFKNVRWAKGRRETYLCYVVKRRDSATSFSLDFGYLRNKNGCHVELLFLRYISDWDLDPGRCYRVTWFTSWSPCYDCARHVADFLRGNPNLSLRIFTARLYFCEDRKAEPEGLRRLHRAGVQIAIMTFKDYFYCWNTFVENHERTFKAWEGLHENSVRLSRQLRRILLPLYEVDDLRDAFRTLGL
# Chain of Metallo-beta-lactamase type 2 (Klebsiella pneumoniae) (C7C422 whole entry, looked up): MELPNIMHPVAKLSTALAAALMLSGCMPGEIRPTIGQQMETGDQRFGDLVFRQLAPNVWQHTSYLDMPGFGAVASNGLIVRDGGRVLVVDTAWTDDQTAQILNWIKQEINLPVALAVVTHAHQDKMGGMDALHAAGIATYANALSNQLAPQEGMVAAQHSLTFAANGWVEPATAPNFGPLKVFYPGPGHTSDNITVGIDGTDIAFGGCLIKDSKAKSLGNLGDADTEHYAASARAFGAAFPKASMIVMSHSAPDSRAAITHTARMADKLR
# Chain of Parathyroid hormone/parathyroid hormone-related peptide receptor (Homo sapiens) (Q03431 whole entry, looked up): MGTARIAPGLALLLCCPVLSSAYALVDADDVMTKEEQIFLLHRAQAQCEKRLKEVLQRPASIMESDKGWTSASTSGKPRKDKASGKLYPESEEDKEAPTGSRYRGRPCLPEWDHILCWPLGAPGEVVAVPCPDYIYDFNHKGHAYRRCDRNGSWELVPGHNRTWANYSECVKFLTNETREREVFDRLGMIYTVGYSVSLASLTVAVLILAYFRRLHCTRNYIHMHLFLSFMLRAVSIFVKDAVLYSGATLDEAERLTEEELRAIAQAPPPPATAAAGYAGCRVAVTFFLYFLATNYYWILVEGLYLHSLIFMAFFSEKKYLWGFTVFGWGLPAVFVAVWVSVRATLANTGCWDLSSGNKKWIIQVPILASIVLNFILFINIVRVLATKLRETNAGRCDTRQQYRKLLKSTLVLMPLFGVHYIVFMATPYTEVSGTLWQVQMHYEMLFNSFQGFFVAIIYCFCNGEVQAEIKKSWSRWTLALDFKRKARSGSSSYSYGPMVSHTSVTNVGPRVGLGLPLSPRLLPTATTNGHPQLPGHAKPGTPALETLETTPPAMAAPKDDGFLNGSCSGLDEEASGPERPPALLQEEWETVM
structure (smiles),measurement,setting,value
O=Nc1c(-c2c(O)[nH]c3ccccc23)[nH]c2ccccc12,outcome,[1],inactive
same,max response,[2],1.55%
same,Potency,[3],inactive
same,Potency,[4],inactive
same,outcome,[5],inactive
same,Potency,[6],20 µM (active)
same,Potency,[7],inactive
same,outcome,[8],inactive
same,Potency,[9],11.2 µM (active)
same,outcome,[10],inactive
same,outcome,[11],inactive
same,Potency,[12],inactive
same,outcome,[13],inactive
same,Potency,[14],15.8 µM (active)
same,Potency,[15],28.2 µM (active) and 4.47 µM (active)
same,max response,[16],-10.5%
same,Potency,Papain (Carica papaya),inactive
same,Potency,[17],inactive
same,Potency,[18],inactive
same,Potency,[19],inactive
